Screening data: PubChem, The Scripps Research Institute Molecular Screening Center
Sampled rows, rich in hits. Any-hit rate of the full collection: about 3.5%.
GPR151 activ: activators of human GPR151, primary screen, cell-based, PathHunter beta-arrestin, luminescence. G-protein coupled receptor 151 (Homo sapiens), Q8TDV0. activation, % at 11.2 µM. 650,000 tested, 1% active. AID 1508602, 2020. PathHunter beta-arrestin GPR151 cells; in the data active = activation above about 4.9%;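 also: 0% = median of compound wells and 100% = cells with positive control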
FBW7 activator: FBW7 E3 ligase activators, primary screen, biochemical, AlphaScreen, human; 650,000 tested, 0.13% active; normalized activity (activation), % at 26.1 µM; AlphaScreen FBW7–phospho-cyclin E peptide binding, activator screen; F-box/WD repeat-containing protein 7 (Homo sapiens), Q969H0; AID 1259310, 2017; in the data active = normalized activity above about 1.9%;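 also: purified mutant Fbw7 with reduced substrate affinity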
Target sequence (Q969H0 whole entry, looked up): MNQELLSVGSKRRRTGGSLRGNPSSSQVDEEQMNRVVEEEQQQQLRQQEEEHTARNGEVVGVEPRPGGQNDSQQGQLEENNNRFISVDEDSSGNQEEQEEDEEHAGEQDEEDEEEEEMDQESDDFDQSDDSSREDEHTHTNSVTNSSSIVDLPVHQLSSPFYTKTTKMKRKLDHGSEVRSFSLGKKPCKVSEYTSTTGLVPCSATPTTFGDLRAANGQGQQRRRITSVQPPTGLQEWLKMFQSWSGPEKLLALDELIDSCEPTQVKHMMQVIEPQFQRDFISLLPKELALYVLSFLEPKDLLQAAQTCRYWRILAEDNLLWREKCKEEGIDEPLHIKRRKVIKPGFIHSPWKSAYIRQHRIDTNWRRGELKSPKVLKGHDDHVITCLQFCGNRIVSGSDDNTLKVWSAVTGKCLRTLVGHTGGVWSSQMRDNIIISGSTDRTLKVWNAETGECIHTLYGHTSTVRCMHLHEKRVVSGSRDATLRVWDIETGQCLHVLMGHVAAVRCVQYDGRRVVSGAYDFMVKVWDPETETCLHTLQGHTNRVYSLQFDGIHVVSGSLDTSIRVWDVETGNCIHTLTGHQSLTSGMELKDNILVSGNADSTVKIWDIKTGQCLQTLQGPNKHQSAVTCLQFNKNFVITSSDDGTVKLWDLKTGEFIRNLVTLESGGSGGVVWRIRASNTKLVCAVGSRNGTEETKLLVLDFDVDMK
MITF inh: MITF inhibitors, primary screen, biochemical, AlphaScreen, human | Microphthalmia-associated transcription factor (Homo sapiens), O75030 | AlphaScreen MITF homodimerization, bead proximity signal | inhibition, % at 2.6 µM | 650,000 tested, 0.91% active; in the data active = inhibition above about 50%;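 also: 0% = vehicle wells with protein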
TEAD-YAP block: TEAD-YAP interaction inhibition, primary screen, TEAD-YAP interaction inhibitor project, luminescence, HEK-TIYL cells; 640,000 tested, 1.4% active; TEAD-Gal4/YAP UAS-luciferase luminescence; AID 1259422, 2018; inhibition, % at 9.12 µM; in the data active = inhibition above about 32%;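 also: 0% = median of test compound wells and 100% = reference inhibitor wells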
MITF confirm: MITF inhibitors, retest of hits, confirmation, biochemical, AlphaScreen, triplicate; inhibition, % at 2.6 µM; 4,700 tested, 16% active; AlphaScreen MITF homodimerization, biotin/His-MITF beads; AID 1259372, 2018; shares compounds with MITF inh;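 active = inhibition above a cutoff derived from the DMSO control wells, cut at about 28% in these data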;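 also: 0% = MITF dimer wells with DMSO only; inhibitors lower the bead chemiluminescence by keeping MITF from dimerizing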
AlphaScreen intf2: AlphaScreen optical interference compounds, counter-screen for MITF inhibitor project, biochemical, triplicate. 4,700 tested, 7.6% active. LysRS AlphaScreen counterscreen, signal interference. inhibition, % at 2.6 µM. shares compounds with MITF inh;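 active = inhibition above a cutoff derived from the DMSO control wells, cut at about 30% in these data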
Active calls of the source: *; · = no result given.

SMILES	GPR151 activ	FBW7 activator	MITF inh	TEAD-YAP block	MITF confirm	AlphaScreen intf2
CC(=O)Nc1ccc(-c2nnn(CC(=O)Nc3ccccc3C(F)(F)F)n2)cc1Cl	-0.9	0.1	12.6	-0.1	·	·
CCc1ccc2oc(-c3cccc(NC(C)=O)c3)nc2c1	-5.7	0.5	0.1	-12.0	·	·
CC(=O)N(C)c1ccc(OCC(O)CN2CCN(C)CC2)cc1 (centres undefined)	-1.7	-0.1	59.8*	-2.9	13.5	18.2
CCN(CCN(C)C)Cc1cccc(Cl)c1Cl	-0.7	-0.1	75.0*	3.6	-4.3	0.5
COc1ccc2ccccc2c1CN1CCN(C(=O)c2ccncc2)CC1	-0.8	0.0	64.6*	-11.0	-4.8	-3.9
COc1ccc(N2CCN(C(=O)c3ccc(CN4CCOCC4)cc3)CC2)cc1	-0.1	-0.1	1.6	3.6	·	·
O=C(CCN1C(=O)C2C3C=CC(CC3)C2C1=O)N1CCN(c2cccc(C(F)(F)F)c2)CC1 (centres undefined)	-0.1	-0.2	6.1	4.6	·	·
COc1cccc(CN2CCN(Cc3ccc(OC)c(OC)c3OC)CC2)c1	-0.3	0.0	66.0*	6.3	3.3	14.3
CCN1CCN(C(=O)C2CCN(Cc3ccc(Cl)c(Cl)c3)CC2)CC1	-0.5	0.5	63.4*	3.0	-14.7	-5.2
CCc1ccc(-c2csc(-c3cc4c(ccc5ccccc54)oc3=O)n2)cc1	-0.3	0.0	3.2	-1.0	·	·
CCOc1ccccc1C1C(C#N)=C(SCC(=O)Nc2ccc(Br)cc2)NC(=O)C1C(=O)OC (centres undefined)	0.0	0.0	54.4*	10.3	-8.1	-7.5
O=C(C1CCN(C2CCN(Cc3ccc4c(c3)OCCO4)CC2)CC1)N1CCCC1	-0.6	0.0	-13.5	3.7	·	·
COC(=O)c1cc(Cl)c(NC(=O)c2cc3ccccc3oc2=O)cc1OC	-0.4	0.1	4.5	-0.7	·	·
CN1[C@@H](C(=O)NCc2cccs2)C[C@@H](c2ccco2)NS1(=O)=O	-0.8	0.8	12.8	-14.7	·	·
COc1cc2c(cc1OC)C(C)N(c1ncnc(N)c1[N+](=O)[O-])CC2 (centres undefined)	0.5	0.1	18.3	8.9	·	·
CCC(C)(C(=O)NC1CCCCC1)N(CC1CCCO1)C(=O)c1ccc(=O)[nH]c1 (centres undefined)	-0.5	0.4	79.2*	3.7	-7.2	-4.4
CCOC(=O)C(=O)Cc1ccc2ccccc2n1	-0.5	0.4	53.5*	-3.1	4.8	-6.0
O=C(NCCc1ccccc1)C1CCN(Cc2cccnc2)CC1	2.6	0.1	50.7*	1.5	8.4	21.5
CCOC(=O)N1CCN(C(=O)CCCn2c(=S)[nH]c3cc4c(cc3c2=O)OCO4)CC1	0.5	-0.1	-1.2	6.1	·	·
COc1cc(/C=C/C(=O)OCC(=O)Nc2ccc([N+](=O)[O-])cc2C#N)ccc1O	-0.8	0.6	71.8*	9.8	1.5	5.2
Cc1ccc(NC(=O)c2sc3nc4c(c(-c5ccco5)c3c2N)CCCC4)cc1	0.7	0.2	51.2*	-4.9	-14.4	-3.3
COc1cc(CN2CCSCC2)ccc1OCc1ccccc1	1.0	0.1	53.1*	-50.0	14.1	24.4
CNC(=O)C(=O)NCC(c1ccco1)S(=O)(=O)c1ccccc1 (centres undefined)	-1.4	0.8	10.6	2.1	·	·
COc1cccc(NC(=O)C2C3C=CC4(O3)C2C(=O)N(CCCOC(C)C)C4C(=O)NC2CCCCC2C)c1 (centres undefined)	-0.8	0.5	5.5	-2.9	·	·
O=C(NCc1cccc(C(F)(F)F)c1)c1cccc(N2CCOCC2)n1	-2.3	-0.1	-1.6	-4.1	·	·
SMILES	GPR151 activ	FBW7 activator	MITF inh	TEAD-YAP block	MITF confirm	AlphaScreen intf2
CCOc1ccccc1N1CCN(Cc2ccoc2)CC1	0.2	0.2	52.5*	2.2	4.1	-1.9
CCN1CCN(CCOc2c(OC)cccc2OC)CC1	0.9	0.0	82.0*	1.1	7.4	15.7
N#Cc1c(I)nc2c(c1C#N)CCCCCCCCCC2	-1.8	0.2	10.2	-0.9	·	·
CN(CC(=O)Nc1c2c(nc3ccccc13)N(C)CC2)Cc1ccccc1	4.2	0.2	65.1*	21.8	-6.4	-7.2
COc1cc(C)ccc1OCCCCN1CCNCC1	0.2	0.0	62.6*	2.2	6.4	-0.3
CCNCC(=O)c1[nH]c(C)c(C(C)=O)c1C	-0.1	-0.4	51.4*	6.4	-3.9	-3.5
COC(=O)Nc1ccc(S(=O)(=O)N2CCC(C)CC2)cc1	0.8	-0.1	74.5*	1.6	7.3	19.3
